Bioassay records as filed in PubChem.
TexasRed fluor = Total Fluorescence Counterscreen for Inhibitors of the Interaction of Thyroid Hormone Receptor and Steroid Receptor Coregulator 2 | TRb/SRC2 Texas Red total fluorescence interference | Potency, µM (titrated, usually from 106 µM), for the others: at the top dose fluorescence change, negative = quenching | hit rate 0.29% among 280,000 | AID 1479, 2009; active = well fitted curve in either direction with a large enough effect; inconclusive = small, poorly fitted or top-dose-only effect; also: % is scaled to controls: 0 for no effect and ±100 for the full control effect
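Human TRβ ligand-binding domain (0.6 uM) and Texas Red SRC2 peptide (20 nM) in Tris buffer with 1 uM T3 and 5% DMSO were incubated with pinned compound for 5 hr at ambient temperature. Total fluorescence was computed as S + 2P (555/632 nm).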
ERG Ets-DNA blk = qHTS for Small Molecule Inhibitors of the ERG Ets/DNA interaction | fluorescence polarization, His-ERG Ets domain / labelled DNA | Potency, µM (doses to about 76.9 µM), for the others: at the top dose FP activity, negative = inhibition, usual class: inhibitors | Transcriptional regulator ERG (Homo sapiens), P11308 | hit rate 0.028% among 370,000; active = well fitted inhibition curve with a large enough effect in the polarisation, with a control signal flat; inconclusive = small, poorly fitted or top-dose-only effect, or effect the other way, or a change in a side signal; inactive = no such curve, though single readings can be large or run the other way; the % refers to the polarisation;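 also: polarization taken with two DNA probes labelled with fluorescein and Texas red; % of control where 0% means no effect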
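His-tagged ERG Ets domain (1 uM in the protein solution; 300mM KCl, 50mM Tris-HCl, 1mM EDTA, 1mM DTT, pH 7.5) received compound, then a probe mix of 5 nM fluorescein-DNA and 100nM Texas-615-DNA. Fluorescence polarization was read for both dyes.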
BLM inh = qHTS Assay for Inhibitors of Bloom's syndrome helicase (BLM). recombinant BLM DNA unwinding, fluorescence dequenching. Potency, µM (highest dose often 56.1 µM), inactives show at the top dose activity change, negative = inhibition, hits mostly inhibitors. hit rate 0.2% among 350,000. AID 2528, 2010;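 also: plate controls were vehicle for no effect and no enzyme for full effect; nearly all actives have a fitted effect of over 35% in size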
TRb SRC2 PPI = qHTS for Inhibitors of the Interaction of Thyroid Hormone Receptor and Steroid Receptor Coregulator 2; Thyroid hormone receptor beta (Homo sapiens), P10828; TRbeta-SRC2 peptide binding, fluorescence polarization; receptor liganded with 1 µM T3; Potency, µM (series often up to 106 µM), without a hit: at the highest dose activity change, negative = inhibition, hits mostly inhibitors; hit rate 0.065% among 280,000; AID 1469, 2008;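 also: plate controls were bound peptide for no effect and peptide without receptor for full effect; nearly all actives have a fitted effect of over 50% in size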
Target sequence (P10828 whole entry, looked up): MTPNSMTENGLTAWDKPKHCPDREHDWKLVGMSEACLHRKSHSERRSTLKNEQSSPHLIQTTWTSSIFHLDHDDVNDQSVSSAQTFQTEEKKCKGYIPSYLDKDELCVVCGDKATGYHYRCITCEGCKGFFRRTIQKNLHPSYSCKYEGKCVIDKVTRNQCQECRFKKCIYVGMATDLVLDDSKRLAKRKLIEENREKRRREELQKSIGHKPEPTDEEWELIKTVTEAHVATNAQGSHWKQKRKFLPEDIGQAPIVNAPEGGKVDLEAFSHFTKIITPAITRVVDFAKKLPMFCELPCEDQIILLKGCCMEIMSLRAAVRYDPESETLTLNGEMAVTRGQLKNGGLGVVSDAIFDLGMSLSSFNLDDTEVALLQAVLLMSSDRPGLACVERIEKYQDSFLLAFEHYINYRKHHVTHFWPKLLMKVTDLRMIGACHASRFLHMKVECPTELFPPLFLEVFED
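Fluorescence polarization of 20 nM Texas Red SRC2 peptide with 0.6 uM human TRb ligand-binding domain, in Tris buffer with 1uM T3 and 5% DMSO. Incubated 5 hr ambient; normalized to unbound and bound controls.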
GoLoco inh red = qHTS Assay for Inhibitors of RGS12 GoLoco Motif Activity (Red Fluorophore); hit rate 0.44% among 230,000; Gai1:RGS12 GoLoco peptide FP, rhodamine, 10 min; Potency, µM (series often up to 61.6 µM), for the others: top-dose activity, negative = inhibition, hits mostly inhibitors; Guanine nucleotide-binding protein G(i) subunit alpha-1 (Homo sapiens), P63096; active = well fitted inhibition curve with a large enough effect, not every such curve was filed as active; inactive = no such curve, though single readings can be large or run the other way; also: % is scaled to controls: 0 for no effect and ±100 for the full control effect; nearly all actives have a fitted effect of over 30% in size
RECQ1 helicase = qHTS Assay for Inhibitors of RecQ-Like Dna Helicase 1 (RECQ1) | ATP-dependent DNA helicase Q1 (Homo sapiens), P46063 | RECQ1 DNA unwinding, red fluorescence kinetic read | Potency, µM (series often up to 57.3 µM), inactives show at the highest dose activity, negative = inhibition, hits mostly inhibitors | hit rate 0.54% among 240,000 | AID 2549, 2010;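 also: plate controls were vehicle for no effect and no enzyme for full effect; nearly all actives have a fitted effect of over 30% in size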
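50 nM RECQ1T1 preincubated 15 min with compound in Tris pH 8.0 buffer with MgCl2, DTT, Tween-20 and 2.5 ug/ml poly(dI-dC); started with 200 nM TAMRA/BHQ-2 forked duplex and 2 mM ATP. Unwinding read as fluorescence (525/598 nm), two reads 2 h apart.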
The depositor's hits bear a star; i = inactive; ? = inconclusive; nt = not tested or not shown; ! = repeats disagree; [ ] = dose if it differs, or a comment. A selection: hits, their analogues and other compounds. The true share with any hit is near 0.71%. Unless noted, calls follow the shape of the dose curve; as a rule, active = well fitted curve in the direction sought with a large enough effect; inconclusive = small, poorly fitted or top-dose-only effect, or another doubt; inactive = no such curve, though single readings can be large; an effect the other way counts as inactive or inconclusive. Potency is read from the fitted curve at half-maximal effect.

SMILES | TexasRed fluor | ERG Ets-DNA blk | BLM inh | TRb SRC2 PPI | GoLoco inh red | RECQ1 helicase
COC(=O)c1ccccc1NC(=O)CCC(=O)N1CC(C)Sc2ccccc21 (configuration not stated) | -1% | 1% | -1% | 7% | nt | nt
Cn1cccc1CC(=O)N/N=C/C=C/c1ccco1 | 0% | -1% | 25µM* | 8% | 102% | -3%
CN(C)c1ccc(NC(=O)CSCc2nc3c(nnn3Cc3ccc(F)cc3)c(=O)[nH]2)cc1 | -8% | 1% | -1% | 5% | 3.5µM* | -10%
Cc1cc2cc(C(c3nnnn3Cc3ccccc3)N3CCc4ccccc43)c(=O)[nH]c2cc1C (configuration not stated) | 0% | -16% | -7% | -22% | 97% | -3%
COc1ccccc1NC(=O)CC(C)=O | -3%[201 µM] | nt | nt | -1%[201 µM] | nt | nt
O=c1cc(-c2cccc(-c3ccc(C(F)(F)F)cc3)c2)c2cc3c(cc2o1)OCO3 | 4% | nt | -8%[75.6 µM] | 20% | -45% | -8%[81.1 µM]
Cc1ccc(OCC(=O)NCC2(N3CCN(C)CC3)CCCCC2)cc1 | 7% | 1% | -2% | -2% | nt | nt
CC(=O)c1c(COC(=O)c2cccnc2)nc2ccccc2[n+]1[O-] | 0% | -3% | -4% | 3% | 8.9µM* | -7%
CCn1c(C)nc2cc(C(=O)NNC(=O)CCC3CCCCC3)ccc21 | 3.5µM*[quencher] | 0% | 4% | ? | 58% | -8%
NS(=O)(=O)c1cccc2c1c([N+](=O)[O-])cc1[nH]c(=O)c(=O)[nH]c12 | ? | nt | -5% | -4% | -21% | 1.4µM*!
CCOC(=O)c1c(C)oc2nc(C)nc(N3CCN(c4ccc(C)cc4C)CC3)c12 | 447µM*[quencher] | 1% | -15% | -11% | nt | nt
CCCCCCCCCCCCC/C=C/[C@@H](O)[C@@H](N)COP(=O)(O)O | 0% | nt | 0% | 5% | 22µM*! | -1%
C/C=C\C1=C(CO)C(=O)[C@@H]2OC2C1=O (some centres not stated) | ? | nt | -5%[12.4 µM] | -12%[11.2 µM] | nt | 3.5µM*
CC(C)CC(=O)N[C@H](C(=O)N[C@H](C(=O)N[C@@H](CC(C)C)[C@@H](O)CC(=O)N[C@@H](C)C(=O)N[C@@H](CC(C)C)[C@@H](O)CC(=O)O)C(C)C)C(C)C | -5% | -4% | 1% | 10% | -11% | 32µM*!
COc1ccc(OC)c2c1C(=O)c1ccccc1C2=O | -4% | 32µM* | 1% | -7% | 7.9µM* | -12%
Oc1cccc(-c2nc3ccccc3s2)c1 | -3% | 2% | -2% | -4% | -3% | 0%
CC1(C)[C@@H](C=C(Cl)Cl)[C@@H]1C(=O)OCc1cccc(Oc2ccccc2)c1 | 0%[201 µM] | nt | nt | -1%[201 µM] | nt | nt
COc1ccc(-c2nnc(Nc3ccc(CC(N)=O)cc3)c3ccccc23)cc1 | 35µM*[quencher] | -3% | -5% | ? | -4% | -11%
Cc1cc2c(nc1C)CCCCN2C[C@H](C)O/N=C1/[C@H]2O[C@@H]2[C@@H](O)[C@H]2[C@H]1CCn1c(=O)n(-c3ccccc3)c(=O)n12 | -9%[11.2 µM] | nt | 4%[12.4 µM] | 2%[11.2 µM] | nt | 0%[11.5 µM]
O=C(Cn1c(-c2cccs2)cc2ccccc21)NCCCN1CCN(c2ccc(F)cc2)CC1 | 63µM*[quencher] | 0% | -4% | ? | nt | nt
COc1ccc2oc(=O)c(C(=O)C[n+]3cccc(C)c3)cc2c1 | 0% | 12% | -2% | -4% | 10µM* | i
CCCCC(CC)COP(=O)(O)OCC(CC)CCCC (configuration not stated) | 0%[201 µM] | nt | nt | 2%[201 µM] | nt | nt
Cc1ccc2c(=O)cc(CSc3ccccc3)[nH]c2c1C | 0% | -7% | -7% | -1% | nt | nt
C=CCN1c2ccccc2[C@]23C[C@@H](C(=O)OC)N(C(=O)COCc4ccccc4)C2=NC(C(=O)OC)=C(C(=O)OC)[C@H]13 | -2%[11.2 µM] | nt | -5%[12.4 µM] | 7%[11.2 µM] | 1%[14.2 µM] | -9%[11.5 µM]
COc1ccc(OCC(=O)NCC(c2ccc(OC)cc2)N2CCOCC2)cc1 (configuration not stated) | 89µM*[quencher] | 10% | -2% | -25% | nt | nt
CC(C)(N=C=O)c1cccc(C(C)(C)N=C=O)c1 | -6%[201 µM] | nt | nt | 0%[201 µM] | nt | nt
